Our source for the growth values is PubChem BioAssay (NCI).

Structures are written as SMILES. The panel holds about 83,000 compounds, 20% with a hit somewhere; the sample as a whole holds those more often.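 Cells were grown in 96-well plates and exposed to the test compound at a single concentration for 48 hours; results are reported as percent growth, with values below 10 considered active.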 Unmarked numbers belong to inactive results. The source made the active and inactive calls.

Among the test systems are HCT-15 colon; HT29 colon; SNB-75 CNS; SNB-19 CNS; U251 CNS; PC-3 prostate; SK-MEL-5 melanoma; UACC-62 melanoma; LOX IMVI melanoma; SK-MEL-28 melanoma; EKVX NSCLC; SN12C renal; UO-31 renal; TK-10 renal; ACHN renal; CAKI-1 renal; CCRF-CEM leukemia; MOLT-4 leukemia; SK-MEL-2 melanoma; A498 renal.
Holding throughout (experiment): NCI-60 one-dose screen, 48 h (100 = growth as untreated, 0 = no growth, -100 = all killed)
Holding throughout (conditions): 10 µM unless noted

For `C=C1C(=O)O[C@H]2[C@H]1CC/C(CNC(=O)/C=C/c1ccccc1F)=C\CC[C@@]1(C)O[C@@H]21`, the growth in the test on HCT-15 colon is -63.4% (active); in the test on HT29 colon it was -17.2% (active); in the test with SNB-75 CNS it was 94.1%; in the test with SNB-19 CNS, 56.4%; in the test on U251 CNS, 52.5%; in the test with PC-3 prostate it was 37.3%. Moreover, the growth was 66.1% in the test with SK-MEL-5 melanoma; -5.46% (active) with UACC-62 melanoma; -25% (active) in the test on LOX IMVI melanoma; -33.9% (active) in the test on SK-MEL-28 melanoma; -18.9% (active) with EKVX NSCLC; 8.82% (active) in the test with SN12C renal. The growth was -95.9% (active) in the test with UO-31 renal; -29% (active) with TK-10 renal; -65.6% (active) with ACHN renal; -84.4% (active) in the test with CAKI-1 renal; -0.259% (active) in the test on CCRF-CEM leukemia; -12% (active) with MOLT-4 leukemia.

Regarding `CC(=O)N1N=C(c2cccc(Nc3ccncc3)c2)CC1c1ccccc1` (configuration not stated), the growth in the test with HCT-15 colon is 82.8%; with HT29 colon, 33.2%; in the test with SNB-75 CNS it was 53.3%; in the test on SNB-19 CNS, 91.8%; in the test on U251 CNS, 72.9%; in the test on PC-3 prostate, 75.9%. The growth in the test on SK-MEL-5 melanoma is 82%; in the test on UACC-62 melanoma it was 86.7%; in the test with LOX IMVI melanoma, 90.9%; with SK-MEL-28 melanoma, 86.5%; in the test on SK-MEL-2 melanoma it was 100%; with SN12C renal, 81.7%. Further, the growth is 80.6% with UO-31 renal; 94.6% in the test on ACHN renal; 77.2% in the test with CAKI-1 renal; 70% in the test with A498 renal; 84.1% in the test with CCRF-CEM leukemia; 81.4% in the test on MOLT-4 leukemia.

With `Cn1/c(=N/NC(N)=S)ccc2ccccc21`, the growth with HCT-15 colon was 82.3%; in the test with HT29 colon, 57.9%; in the test on SNB-75 CNS, 101%; in the test with SNB-19 CNS it was 105%; with U251 CNS, 97.5%; in the test with PC-3 prostate, 76.7%. Also, the growth is 102% in the test on SK-MEL-5 melanoma; 102% in the test on UACC-62 melanoma; 102% in the test with LOX IMVI melanoma; 117% in the test on SK-MEL-28 melanoma; 78.1% with EKVX NSCLC; 91.3% in the test with SN12C renal. The growth is 62.7% in the test on UO-31 renal; 113% in the test on TK-10 renal; 95.2% in the test on ACHN renal; 95.7% in the test on CAKI-1 renal; 63.9% in the test on CCRF-CEM leukemia; 48.5% with MOLT-4 leukemia.

With `NC(=O)c1cccc(-n2ccc3cc(NC(=O)Nc4cc(C(F)(F)F)cc(C(F)(F)F)c4)ccc32)n1`, the growth in the test on HCT-15 colon is 37.1%; in the test with HT29 colon, 52.6%; with SNB-75 CNS, 41%; in the test with SNB-19 CNS it was 42%; in the test with U251 CNS it was 36.7%; in the test on PC-3 prostate, 32.4%. In addition, the growth in the test on SK-MEL-5 melanoma was 69%; with UACC-62 melanoma it was 52.9%; in the test with LOX IMVI melanoma, 50.9%; with SK-MEL-28 melanoma it was 69.3%; with EKVX NSCLC, 40.5%; in the test on SN12C renal, 35.9%. Also, the growth in the test with UO-31 renal is 47.4%; in the test on TK-10 renal, 62.8%; in the test on ACHN renal it was 39.9%; with CAKI-1 renal it was 41.4%; in the test on CCRF-CEM leukemia it was 53.7%; in the test on MOLT-4 leukemia it was 26.4%.

Take `Cc1ccc(C(c2c(O)c3cc(Br)ccc3[nH]c2=O)c2c(O)c3cc(Br)ccc3[nH]c2=O)cc1`: the growth with HCT-15 colon was 79.1%; in the test on HT29 colon it was 97.5%; in the test on SNB-75 CNS, 83.7%; with SNB-19 CNS, 93%; in the test on U251 CNS it was 83.7%; with PC-3 prostate, 75.5%. Besides, the growth is 73.3% in the test with SK-MEL-5 melanoma; 63.2% in the test with UACC-62 melanoma; 84.1% in the test with LOX IMVI melanoma; 89.6% with SK-MEL-28 melanoma; 71.2% in the test with EKVX NSCLC; 94.5% in the test with SN12C renal. For the same molecule, the growth in the test with UO-31 renal was 59.5%; in the test with TK-10 renal, 106%; with ACHN renal, 73.5%; with CAKI-1 renal it was 76.5%; with A498 renal it was 79.6%; in the test on CCRF-CEM leukemia, 80.3%. Moreover, in the test with MOLT-4 leukemia, the growth is 66.6%.

Regarding `CS(=O)(=O)c1ccc(-c2cc(-c3nnc(SCC(=O)Nc4ccc(C(=O)/C=C/c5ccc(Cl)cc5)cc4)n3-c3ccccc3)c3ccccc3n2)cc1`, the growth in the test on HCT-15 colon is 96.4%; with HT29 colon, 106%; in the test on SNB-75 CNS, 72.3%; in the test with SNB-19 CNS it was 85.2%; with U251 CNS, 90.9%; with PC-3 prostate it was 89.1%. Further, the growth with SK-MEL-5 melanoma was 95.7%; in the test on UACC-62 melanoma, 80.2%; in the test on LOX IMVI melanoma, 92.2%; in the test with SK-MEL-28 melanoma it was 103%; in the test on EKVX NSCLC, 94%; in the test on SN12C renal, 91.3%. Further, the growth was 72.5% in the test on UO-31 renal; 99.3% with TK-10 renal; 97.6% with ACHN renal; 86.2% with CAKI-1 renal; 99.6% with CCRF-CEM leukemia; 90.5% with MOLT-4 leukemia.

With `CC1(C)CN(Cc2ccccc2)CCN1Cc1ccccc1`, the growth was 104% with HCT-15 colon; 96.2% in the test with HT29 colon; 121% with SNB-75 CNS; 98.1% with SNB-19 CNS; 92.3% in the test with U251 CNS; 95.4% in the test with PC-3 prostate. The growth in the test on SK-MEL-5 melanoma is 97.8%; with UACC-62 melanoma, 97.9%; with LOX IMVI melanoma, 98.6%; in the test with SK-MEL-28 melanoma it was 111%; in the test with EKVX NSCLC it was 106%; with SN12C renal it was 96.1%. Also, the growth was 93.6% in the test on UO-31 renal; 96.3% in the test on TK-10 renal; 109% with ACHN renal; 102% in the test on CAKI-1 renal; 85.8% with A498 renal; 90.9% with CCRF-CEM leukemia. Also, the growth with MOLT-4 leukemia was 100%.

Take `CC[C@H](C)[C@@H]1NC(=O)[C@H](Cc2ccc(O)cc2)N(C)C(=O)[C@H](Cc2ccccc2)NC(=O)CN(C)C(=O)[C@@H]2CCCN2C(=O)[C@@H](Cc2ccccc2)N(C)C(=O)[C@H](CC(C)C)NC1=O`: the growth in the test on HCT-15 colon is 41.5%; with HT29 colon it was 4.78% (active); in the test with SNB-75 CNS, -11.6% (active); in the test on SNB-19 CNS, -8.3% (active); with U251 CNS, 6.02% (active); in the test with PC-3 prostate, 2.42% (active). Besides, the growth with SK-MEL-5 melanoma is -67.2% (active); in the test with UACC-62 melanoma, -28.8% (active); with LOX IMVI melanoma, -18.6% (active); in the test with SK-MEL-28 melanoma, -43.8% (active); in the test on EKVX NSCLC, -3.63% (active); in the test with SN12C renal it was -13.7% (active). Also, the growth in the test with UO-31 renal is 44.4%; in the test on TK-10 renal, 6.34% (active); with ACHN renal, 4.52% (active); in the test with CAKI-1 renal, 11.4%; with A498 renal, -3.73% (active); in the test with CCRF-CEM leukemia, -7.96% (active). The growth in the test on MOLT-4 leukemia is 2.71% (active).
